Common to all, as to assay: NCI-60 one-dose screen, 48 h (100 = growth as untreated, 0 = no growth, -100 = all killed)
For assay [1], the system named is SK-MEL-2 melanoma. The following applies: 10 µM unless noted.
Assay [2] concerns EKVX NSCLC. The settings on record: 10 µM unless noted.
Assay [3] has as its system SN12C renal. The settings on record: 10 µM unless noted.
Assay [4] relates to UO-31 renal. The settings on record: 10 µM unless noted.
Assay [5] has as its system TK-10 renal.
In assay [6] the test system is ACHN renal. The following applies: 10 µM unless noted.
The subject of assay [7] is CAKI-1 renal. The settings on record: 10 µM unless noted.
Assay [8] concerns CCRF-CEM leukemia. The following applies: 10 µM unless noted.
Assay [9] has as its system MOLT-4 leukemia. The settings on record: 10 µM unless noted.
Assay [10] concerns A498 renal. The following applies: 10 µM unless noted.

SMILES strings stand for the structures. Several values for one entry are separate records, joined by “and”; a condition that tells them apart may be missing. Identical values can stand only once. About 83,000 compounds went through this panel and 20% of them were active in at least one assay; those are over-represented in the sample as a whole.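 Cells were grown in 96-well plates and exposed to the test compound at a single concentration for 48 hours; results are reported as percent growth, with values below 10 considered active.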 Activity calls are given as the source filed them.

`N#CC(=S)Nc1ccc(Cl)c(Cl)c1`: the growth in assay [1] is -26.4% (active); in assay [2], 10.9% (inactive); in assay [3], -7.92% (active); in [4], -1.39% (active); in assay [5] (10 µM), 17.5% (inactive); in assay [5] (100 µM), 8.11% (active) and -69.1% (active). In addition, the growth is 0.0372% (active) in assay [6], -6.76% (active) in [7], 28.4% (inactive) in assay [8] and 15.8% (inactive) in [9].

`COC(=O)c1nc(=S)[nH]c(C(=O)OC)c1C(=O)c1ccc(OC)cc1`: the growth in assay [1] was 104% (inactive); in [2] it was 107% (inactive); in assay [3], 98.5% (inactive); in assay [4], 86.8% (inactive); in assay [5] (10 µM unless noted), 110% (inactive); in assay [6], 105% (inactive). For the same compound, the growth is 94.5% (inactive) in assay [7], 116% (inactive) in assay [10], 101% (inactive) in assay [8] and 107% (inactive) in assay [9].

Turning to `Cc1nc(Nc2ccc(Cl)cc2)c2cnn(-c3ccccc3)c2n1`, the growth is 100% (inactive) in assay [1]; 91.3% (inactive) in assay [2]; 102% (inactive) in [3]; 94.6% (inactive) in assay [4]; 95.4% (inactive) in assay [5] (10 µM unless noted); 105% (inactive) in assay [6]. Further, the growth in assay [7] was 96.3% (inactive); in assay [10] it was 83.5% (inactive); in [8] it was 26.1% (inactive); in assay [9], 106% (inactive).

For the compound `Nc1c(S(=O)(=O)O)cc(Br)c2c1C(=O)c1ccccc1C2=O`, the growth in [1] was 91.8% (inactive); in assay [2], 101% (inactive); in [3] it was 107% (inactive) and 112% (inactive); in [4] it was 77.4% (inactive) and 67.5% (inactive); in assay [5] (10 µM unless noted), 102% (inactive) and 110% (inactive); in [6], 108% (inactive) and 107% (inactive). In addition, the growth was 101% (inactive) and 95% (inactive) in assay [7]; 114% (inactive) and 96.6% (inactive) in assay [10]; 98.3% (inactive) in assay [8].

With `COc1ccc(S(=O)(=O)c2ccc(F)cc2)cc1`, the growth in assay [1] was 99% (inactive); in assay [2], 122% (inactive); in [3], 97.8% (inactive); in assay [4] it was 83.8% (inactive); in assay [5] (10 µM unless noted), 95.4% (inactive); in assay [6], 103% (inactive). The values for the growth in assay [7], in [10] and in [8] were 108% (inactive), 108% (inactive) and 84.6% (inactive), respectively.

Take `O=C1c2ccccc2C(c2ccccc2)C1c1ccccc1` (stereo not drawn): the growth was 91.1% (inactive) in [1]; 80.2% (inactive) in assay [2]; 93.5% (inactive) in [3]; 79.4% (inactive) in assay [4]; 124% (inactive) in assay [5] (10 µM unless noted); 98% (inactive) in assay [6]. Also, the growth in [7] is 72.3% (inactive); in assay [10], 102% (inactive); in assay [8], 72.2% (inactive).

Take `COC(=O)C(Cc1cn(C(C)=O)c2ccccc12)P(=O)(OC)OC` (stereo not drawn): the growth is 102% (inactive) in assay [1]; 90.6% (inactive) in assay [2]; 97.7% (inactive) in assay [3]; 74.8% (inactive) in assay [4]; 100% (inactive) in assay [5] (10 µM unless noted); 100% (inactive) in [6]. The growth in assay [7] is 102% (inactive); in [10], 115% (inactive); in [8], 110% (inactive).

For `Cn1c(-c2ccccc2)cc(=O)cc1-c1ccccc1`, the growth in [1] was 10.8% (inactive); in [2], 121% (inactive); in assay [3], 92.6% (inactive); in [4], 79% (inactive); in [5] (10 µM unless noted) it was 91.5% (inactive); in assay [6] it was 0.204% (active). The growth in assay [7] is 83.6% (inactive); in [10] it was 106% (inactive); in [8] it was 79.8% (inactive); in assay [9] it was 81.4% (inactive).

For the compound `C/C=C(/C(=O)NC(N)=O)C(C)C`, the growth in assay [1] is 109% (inactive); in assay [2], 112% (inactive); in assay [3] it was 102% (inactive); in assay [4], 100% (inactive); in [5] (10 µM unless noted) it was 117% (inactive); in assay [6], 110% (inactive). For the same compound, the growth is 104% (inactive) in assay [7], 102% (inactive) in assay [10] and 111% (inactive) in [8].

Turning to `Nc1[nH][nH]c(=O)c1N=Nc1ccccc1`, the growth is 122% (inactive) and 100% (inactive) in [1]; 85.3% (inactive) and 91.3% (inactive) in assay [2]; 97.6% (inactive) and 106% (inactive) in assay [3]; 82.7% (inactive) and 85.1% (inactive) in [4]; 112% (inactive) and 109% (inactive) in assay [5] (10 µM unless noted); 91.2% (inactive) and 104% (inactive) in assay [6]. Moreover, the growth was 104% (inactive) in assay [7]; 86.8% (inactive) and 86.2% (inactive) in assay [10]; 108% (inactive) in assay [8].

Take `Nc1nc(=S)c2[nH]cnc2[nH]1`: the growth was 29.7% (inactive) and 42.5% (inactive) in assay [1]; 44.6% (inactive) and 36.6% (inactive) in [2]; 29.5% (inactive) and 29.9% (inactive) in assay [3]; 16.4% (inactive) and 28.5% (inactive) in assay [4]; 10.3% (inactive) and 31.3% (inactive) in assay [5] (10 µM); -17% (active) and -85.4% (active) in assay [5] (250 µM). The growth in assay [6] was 18.7% (inactive) and 20.5% (inactive); in assay [7], 4.02% (active) and 14.2% (inactive); in assay [10], 32% (inactive); in [8] it was 7.32% (active) and 0.0411% (active).

For the compound `COc1ccccc1OCC(O)CO` (stereo not drawn), the growth in assay [1] was 98.3% (inactive) and 110% (inactive); in assay [2], 102% (inactive) and 83.5% (inactive); in assay [3], 95.2% (inactive) and 103% (inactive); in assay [4] it was 87.6% (inactive) and 96.4% (inactive); in assay [5] (10 µM unless noted) it was 98% (inactive); in assay [6], 102% (inactive) and 110% (inactive). In addition, the growth is 90.8% (inactive) in assay [7]; 98% (inactive) and 87.8% (inactive) in [10]; 98.5% (inactive) and 97.1% (inactive) in assay [8].

(Values after PubChem BioAssay (NCI).)
